Measured values as given in the supplement of paper PMC10849652.
Of roughly 7,900 targets only a part is listed; those with a hit were picked by preference. About 0.6% of all pairs of compound and target were hits. Unmarked numbers belong to inactive results.

Columns and labels:
Test in all cases: log2 fold change, soluble protein after heating vs DMSO (PISA); higher = thermal stabilisation; K562 cells, 10 uM, 30 min; active = over 0.2 and 3.5 SD of the protein, either way, in both replicates (recomputed)
[1] = compound: COC1=CC=C(C=C1)CN2C=CC3=C2C=C(C=C3)C(=O)NO
Procedure, shortened: (§1)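 K562 cells at 2×10^6 cells/mL were exposed to 10 μM compound for 30 min, then aliquots were heated for 3 min across 48°C-58°C, pooled, and extracted in PBS containing 0.5% NP-40 at 4°C. The supernatant after 21,000xg for 90 min was taken as soluble protein and measured by TMTpro 16plex LC-MS/MS with channel sums equalised. Thermal stability is reported relative to control samples, with values from duplicates. Fold changes are given on a log2 scale.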

filanesib = compound: CON(C)C(=O)N1N=C(c2cc(F)ccc2F)S[C@@]1(CCCN)c1ccccc1 [filanesib]
Procedure, shortened: as §1

zotarolimus = compound: CO[C@H]1C[C@@H]2CC[C@@H](C)[C@@](O)(O2)C(=O)C(=O)N2CCCC[C@H]2C(=O)O[C@H]([C@H](C)C[C@@H]2CC[C@H](n3cnnn3)[C@H](OC)C2)CC(=O)[C@H](C)/C=C(\C)[C@@H](O)[C@@H](OC)C(=O)[C@H](C)C[C@H](C)/C=C/C=C/C=C/1C [zotarolimus]
Procedure, shortened: as §1

idasanutlin = compound: COc1cc(C(=O)O)ccc1NC(=O)[C@@H]1N[C@@H](CC(C)(C)C)[C@](C#N)(c2ccc(Cl)cc2F)[C@H]1c1cccc(Cl)c1F [idasanutlin]
Procedure, shortened: as §1

alisertib = compound: COc1cc(Nc2ncc3c(n2)-c2ccc(Cl)cc2C(c2c(F)cccc2OC)=NC3)ccc1C(=O)O [alisertib]
Procedure, shortened: as §1

[2] = compound: COc1cc2nc(-c3cc(F)ccc3O)nc(N[C@@H]3CNC[C@H]3C(C)(C)O)c2cc1OC
Procedure, shortened: as §1

[3] = compound: COc1cccc2cc(-c3nc([C@H]4CC[C@H](C(=O)O)CC4)n4ncnc(N)c34)[nH]c12
Procedure, shortened: as §1

lapatinib = compound: CS(=O)(=O)CCNCc1ccc(-c2ccc3ncnc(Nc4ccc(OCc5cccc(F)c5)c(Cl)c4)c3c2)o1 [lapatinib]
Procedure, shortened: as §1

pictilisib = compound: CS(=O)(=O)N1CCN(Cc2cc3nc(-c4cccc5[nH]ncc45)nc(N4CCOCC4)c3s2)CC1 [pictilisib]
Procedure, shortened: as §1

[4] = compound: CS(=O)(=O)c1ccc(-c2cnc(N)c(C(=O)Nc3ccccc3)n2)cc1
Procedure, shortened: as §1

crizotinib = compound: C[C@@H](Oc1cc(-c2cnn(C3CCNCC3)c2)cnc1N)c1c(Cl)ccc(F)c1Cl [crizotinib]
Procedure, shortened: as §1

[5] = compound: C[C@@H]1COCCN1C2=NC(=NC(=C2)C3(CC3)S(=O)(=O)C)C4=C5C=CNC5=CC=C4
Procedure, shortened: as §1

[6] = compound: C[C@H](C1=CC=C(C=C1)C(=O)NC2=C3C=CNC3=NC=C2)N
Procedure, shortened: as §1

duvelisib = compound: C[C@H](Nc1ncnc2nc[nH]c12)c1cc2cccc(Cl)c2c(=O)n1-c1ccccc1 [duvelisib]
Procedure, shortened: as §1

gandotinib = compound: Cc1cc(Nc2cc(CN3CCOCC3)c3nc(C)c(Cc4ccc(Cl)cc4F)n3n2)n[nH]1 [gandotinib]
Procedure, shortened: as §1

[7] = compound: Cc1cc(SCc2sc(-c3ccc(C(F)(F)F)cc3)nc2C)ccc1OCC(=O)O
Procedure, shortened: as §1

doramapimod = compound: Cc1ccc(-n2nc(C(C)(C)C)cc2NC(=O)Nc2ccc(OCCN3CCOCC3)c3ccccc23)cc1 [doramapimod]
Procedure, shortened: as §1

gefitinib = compound: COc1cc2ncnc(Nc3ccc(F)c(Cl)c3)c2cc1OCCCN1CCOCC1 [gefitinib]
Procedure, shortened: as §1

tozasertib = compound: Cc1cc(Nc2cc(N3CCN(C)CC3)nc(Sc3ccc(NC(=O)C4CC4)cc3)n2)n[nH]1 [tozasertib]
Procedure, shortened: as §1

ispinesib = compound: Cc1ccc(C(=O)N(CCCN)[C@@H](c2nc3cc(Cl)ccc3c(=O)n2Cc2ccccc2)C(C)C)cc1 [ispinesib]
Procedure, shortened: as §1

Sequence of UniProt Q8N4S0 (Q8N4S0 whole entry, looked up): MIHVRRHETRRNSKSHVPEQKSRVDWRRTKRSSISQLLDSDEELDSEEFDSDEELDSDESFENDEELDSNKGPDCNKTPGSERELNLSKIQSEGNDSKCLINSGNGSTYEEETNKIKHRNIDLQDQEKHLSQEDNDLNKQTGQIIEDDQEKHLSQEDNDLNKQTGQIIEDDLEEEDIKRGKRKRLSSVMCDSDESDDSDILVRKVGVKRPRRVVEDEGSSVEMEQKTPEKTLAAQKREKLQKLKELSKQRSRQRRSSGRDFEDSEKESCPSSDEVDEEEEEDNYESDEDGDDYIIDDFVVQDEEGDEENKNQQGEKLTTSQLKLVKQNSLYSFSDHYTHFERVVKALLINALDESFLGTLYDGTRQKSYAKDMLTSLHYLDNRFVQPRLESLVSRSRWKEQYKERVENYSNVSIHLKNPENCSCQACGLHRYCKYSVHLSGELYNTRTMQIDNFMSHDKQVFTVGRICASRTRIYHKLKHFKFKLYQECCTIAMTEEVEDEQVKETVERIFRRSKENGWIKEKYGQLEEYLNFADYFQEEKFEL
Sequence of UniProt P15954 (P15954 whole entry, looked up): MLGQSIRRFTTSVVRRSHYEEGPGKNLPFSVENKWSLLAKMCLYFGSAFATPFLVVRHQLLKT
Sequence of UniProt P51636 (P51636 whole entry, looked up): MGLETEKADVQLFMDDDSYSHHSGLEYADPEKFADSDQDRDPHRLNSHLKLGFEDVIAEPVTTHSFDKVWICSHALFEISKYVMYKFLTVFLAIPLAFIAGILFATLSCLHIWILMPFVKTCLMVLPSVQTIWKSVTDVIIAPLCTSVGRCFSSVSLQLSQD
Sequence of UniProt Q6UUV9 (Q6UUV9 whole entry, looked up): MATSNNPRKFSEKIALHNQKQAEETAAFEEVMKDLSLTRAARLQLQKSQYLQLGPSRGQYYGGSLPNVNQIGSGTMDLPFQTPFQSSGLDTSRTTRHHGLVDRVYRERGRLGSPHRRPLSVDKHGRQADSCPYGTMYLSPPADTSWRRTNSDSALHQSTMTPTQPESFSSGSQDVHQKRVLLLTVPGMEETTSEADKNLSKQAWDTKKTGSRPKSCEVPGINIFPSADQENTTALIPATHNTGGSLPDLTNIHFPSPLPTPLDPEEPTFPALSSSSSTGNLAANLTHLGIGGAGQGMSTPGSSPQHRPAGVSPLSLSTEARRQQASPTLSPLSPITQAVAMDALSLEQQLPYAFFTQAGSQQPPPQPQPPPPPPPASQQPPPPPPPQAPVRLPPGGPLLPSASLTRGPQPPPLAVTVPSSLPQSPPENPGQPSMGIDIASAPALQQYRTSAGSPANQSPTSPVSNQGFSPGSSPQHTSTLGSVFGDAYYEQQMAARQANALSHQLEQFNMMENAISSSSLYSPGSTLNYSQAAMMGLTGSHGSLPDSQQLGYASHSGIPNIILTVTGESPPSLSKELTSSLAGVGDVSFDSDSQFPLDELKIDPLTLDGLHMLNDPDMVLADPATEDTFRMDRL
Sequence of UniProt Q96G28 (Q96G28 whole entry, looked up): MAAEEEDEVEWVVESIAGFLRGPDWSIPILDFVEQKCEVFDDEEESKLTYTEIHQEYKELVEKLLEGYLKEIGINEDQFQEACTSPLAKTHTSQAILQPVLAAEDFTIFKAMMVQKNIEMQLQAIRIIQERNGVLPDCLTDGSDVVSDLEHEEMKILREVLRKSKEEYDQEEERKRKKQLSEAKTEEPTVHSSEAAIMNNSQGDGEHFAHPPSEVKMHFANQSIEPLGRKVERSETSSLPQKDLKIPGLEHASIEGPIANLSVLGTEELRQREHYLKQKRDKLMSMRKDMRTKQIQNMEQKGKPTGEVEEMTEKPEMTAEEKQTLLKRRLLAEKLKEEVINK
Sequence of UniProt Q00537 (Q00537 whole entry, looked up): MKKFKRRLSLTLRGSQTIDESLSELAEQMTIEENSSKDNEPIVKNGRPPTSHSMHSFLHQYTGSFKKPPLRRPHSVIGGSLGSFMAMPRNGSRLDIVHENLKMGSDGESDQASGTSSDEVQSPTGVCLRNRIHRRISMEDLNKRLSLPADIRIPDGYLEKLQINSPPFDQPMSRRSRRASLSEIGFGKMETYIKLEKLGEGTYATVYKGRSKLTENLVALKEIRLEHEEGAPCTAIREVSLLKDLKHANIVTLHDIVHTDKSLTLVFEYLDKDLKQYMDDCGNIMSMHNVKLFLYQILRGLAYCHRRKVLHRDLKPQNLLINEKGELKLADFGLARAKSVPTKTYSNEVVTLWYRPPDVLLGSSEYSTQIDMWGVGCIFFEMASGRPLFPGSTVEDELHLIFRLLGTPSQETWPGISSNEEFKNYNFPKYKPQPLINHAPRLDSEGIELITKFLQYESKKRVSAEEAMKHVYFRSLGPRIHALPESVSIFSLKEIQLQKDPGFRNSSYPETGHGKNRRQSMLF
Sequence of UniProt Q00536 (Q00536 whole entry, looked up): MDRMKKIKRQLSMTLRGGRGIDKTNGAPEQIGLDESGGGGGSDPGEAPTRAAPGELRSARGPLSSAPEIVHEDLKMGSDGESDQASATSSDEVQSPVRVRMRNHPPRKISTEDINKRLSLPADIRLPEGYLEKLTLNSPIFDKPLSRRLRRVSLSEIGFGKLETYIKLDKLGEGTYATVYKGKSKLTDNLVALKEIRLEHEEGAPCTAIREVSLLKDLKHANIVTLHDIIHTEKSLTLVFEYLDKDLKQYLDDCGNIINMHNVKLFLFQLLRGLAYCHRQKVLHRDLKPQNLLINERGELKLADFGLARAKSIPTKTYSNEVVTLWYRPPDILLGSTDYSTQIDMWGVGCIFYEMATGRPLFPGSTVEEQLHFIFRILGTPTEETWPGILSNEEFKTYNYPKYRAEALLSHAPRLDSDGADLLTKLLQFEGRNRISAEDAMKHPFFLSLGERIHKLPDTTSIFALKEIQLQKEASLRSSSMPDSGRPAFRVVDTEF
Sequence of UniProt P48729 (P48729 whole entry, looked up): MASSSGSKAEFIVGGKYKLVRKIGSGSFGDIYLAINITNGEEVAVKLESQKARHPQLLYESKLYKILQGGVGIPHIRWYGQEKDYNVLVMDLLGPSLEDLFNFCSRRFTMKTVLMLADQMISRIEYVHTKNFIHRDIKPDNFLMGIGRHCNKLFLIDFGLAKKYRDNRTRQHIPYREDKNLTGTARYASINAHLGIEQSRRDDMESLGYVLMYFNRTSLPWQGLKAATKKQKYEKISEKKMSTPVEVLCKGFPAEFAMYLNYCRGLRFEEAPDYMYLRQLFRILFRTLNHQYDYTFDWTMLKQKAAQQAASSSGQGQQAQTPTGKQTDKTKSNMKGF
Sequence of UniProt Q6P5X5 (Q6P5X5 whole entry, looked up): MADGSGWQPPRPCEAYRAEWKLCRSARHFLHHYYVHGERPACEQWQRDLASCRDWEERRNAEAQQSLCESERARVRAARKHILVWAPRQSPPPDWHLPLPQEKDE

Row | Target | log2 fold change [1] | log2 fold change (filanesib) | log2 fold change (zotarolimus) | log2 fold change (idasanutlin) | log2 fold change (alisertib) | log2 fold change [2] | log2 fold change [3] | log2 fold change (lapatinib) | log2 fold change (pictilisib) | log2 fold change [4] | log2 fold change (crizotinib) | log2 fold change [5] | log2 fold change [6] | log2 fold change (duvelisib) | log2 fold change (gandotinib) | log2 fold change [7] | log2 fold change (doramapimod) | log2 fold change (gefitinib) | log2 fold change (tozasertib) | log2 fold change (ispinesib)
1 | CDK17 isoform 2 (UniProt Q00537) | -0.031 | -0.024 | -0.208 | 0.03 | 0.508 | 0.051 | 0.103 | 0.049 | 0.158 | 0.087 | -0.082 | -0.035 | 0.076 | -0.006 | 0.057 | 0.126 | 0.028 | – | – | –
2 | COX7C (UniProt P15954) | 0.12 | 0.009 | – | 0.114 | -0.016 | -0.069 | -0.053 | 0.008 | -0.288 | 0.025 | 0.147 | 0.028 | – | -0.04 | 0.043 | -0.114 | -0.072 | 0.059 | -0.015 | -0.096
3 | CFAP36 isoform 2 (UniProt Q96G28) | 0.12 | 0.055 | 0.162 | -0.02 | -0.049 | 0.001 | 0.019 | 0.082 | 0.241 | -0.013 | -0.201 | 0.078 | -0.394 (active) | 0.133 | -0.048 | -0.007 | 0.096 | – | 0.587 (active) | -0.053
4 | C22orf39 (UniProt Q6P5X5) | 0.02 | -0.043 | -0.014 | 0.119 | -0.025 | -0.344 | -0.006 | 0.077 | – | 0.075 | -0.303 | 0.06 | -0.057 | 0 | – | -0.135 | 0.072 | 0.058 | 0.096 | -0.207
5 | CRTC1 isoform 2 (UniProt Q6UUV9) | -0.39 (active) | -0.002 | – | -0.021 | – | 0.138 | – | 0.028 | -0.013 | -0.068 | -0.016 | 0.192 | – | 0.139 | 0.008 | -0.076 | 0.005 | – | -0.004 | -0.11
6 | CCDC82 (UniProt Q8N4S0) | -0.356 | – | 0.013 | 0 | 0.034 | -0.013 | -0.102 | 0.043 | – | – | 0.148 | -0.174 | 0.015 | -0.223 | – | -0.119 | -0.165 | 0.052 | -0.106 | -0.026
7 | CAV2 (UniProt P51636) | -0.046 | 0.131 | – | 0 | -0.083 | -0.011 | 0.026 | -0.018 | 0.031 | -0.067 | -0.087 | – | – | 0.075 | 0.043 | 0.035 | 0.13 | 0.137 | -0.115 | –
8 | CSNK1A1 (UniProt P48729) | 0.147 | 0.08 | 0.024 | 0.094 | – | -0.214 | -0.036 | 0.019 | 0.024 | -0.093 | -0.115 | -0.114 | -0.073 | -0.04 | 0.014 | 0.017 | 0.024 | -0.106 | -0.034 | -0.125
9 | CDK16 isoform 2 (UniProt Q00536) | 0.029 | 0.021 | -0.028 | -0.036 | 0.02 | 0.252 | 0.037 | 0.002 | – | 0.03 | -0.036 | 0.06 | -0.07 | 0.058 | 0.436 (active) | 0.096 | -0.022 | -0.086 | – | -0.046
